Measured values as given in PubChem BioAssay AID2501 (Southern Research Specialized Biocontainment Screening …, 2010).
About 1,200 (55%) of roughly 2,200 compounds were called active. The set was probably picked from earlier hits. Some of the results follow. Values without a mark were called inactive. Cut-off not given; nearly all actives show IC50 up to about 92 µM.

Assay: counter assay for TAg ATPase ADP read-out – biochemical, ADP-Hunter, fluorescence, counter-screen (AID 2501);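 further: purified T antigen ATPase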;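 on inhibition: 0% = enzyme with vehicle and 100% = reference inhibitor wells; higher means more inhibition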
Conditions: series mostly up to 100 µM; inhibition: at the top concentration

SMILES | inhibition | IC50
C=C1C(=O)O[C@H]2[C@H]1[C@H](OC(=O)CC(=O)O[C@@H]1C[C@@H](C)[C@@H]3C=CC(=O)[C@@]3(C)[C@H]3OC(=O)C(=C)[C@H]13)C[C@@H](C)[C@H]1C=CC(=O)[C@]12C | -28.2% | –
Cc1ccc(N2C(=O)NC(=O)/C(=C\C=C\c3ccco3)C2=O)cc1C | 29.6% | –
Cc1cc(/C=C2\C(=O)NC(=O)N(c3ccc(Cl)cc3)C2=O)c(C)n1-c1sc2c(c1C#N)CCCC2 | -16.8% | –
CCOC(=O)CSCCOc1ccc(C=C2C(=O)NC(=O)NC2=O)cc1OC | -17.2% | –
O=C(O)c1c[nH]c2ccc(S(=O)(=O)N(CCCl)CCCl)cc12 | -5.36% | –
O=c1[nH]c(=S)n(C2CC2)c(O)c1/C=N/Nc1ccccc1 | – | 3.94 µM (active)
CCCCC(=O)N/N=C/c1c(O)n(Cc2ccco2)c(=O)[nH]c1=O | 9.68% | –
COc1ccc(N2C(=O)/C(=C/c3ccco3)C(=O)NC2=S)cc1 | 20.8% [at 50 µM] | –
CCOc1ccccc1N1C(=O)NC(=O)/C(=C/c2ccc3c4c(cccc24)CC3)C1=O | 5.91% | –
O=C1NC(=O)N(c2ccccc2)C(=O)/C1=C/C=C/c1ccco1 | 12.3% [at 50 µM] | –
CC(C)Nc1ccc(Nc2ccccc2)cc1 | – | 5.82 µM (active)
N/C(=N\N=C\c1ccc(O)cc1O)N[N+](=O)[O-] | – | 4.1 µM (active)
NS(=O)(=O)c1ccc(-c2ccc(C=C3C(=O)NC(=S)NC3=O)o2)cc1 | -13.7% | –
Cc1cccc(OCCn2cccc2/C=C2/C(=O)NC(=O)N(Cc3ccco3)C2=O)c1 | 23.1% | –
O=C(c1ccc2nc(-c3ccco3)c(-c3ccco3)nc2c1)N1CCC2(CC1)OCCO2 | -35.8% | –
O=c1c(O)c(-c2ccc(O)c(O)c2)oc2cc(O)cc(O)c12 | – | 98.5 µM (active)
CC1CN=C(Nc2ccc(N(C)C)cc2)S1 (stereo not given) | – | 7.09 µM (active)
COc1cccc(-n2c(/C=C/c3ccc(O)c(O)c3)nc3ccccc3c2=O)c1 | – | 7 µM (active)

SMILES | inhibition | IC50
O=c1[nH]sc2cc(F)ccc12 | 7.46% | –
CCCCN1C(=O)/C(=C/c2ccc(N(C)C)cc2)C(=O)N(Cc2ccco2)C1=O | 13.8% | –
COc1ccc(/C=C2/C(=O)NC(=S)N(C3CC3)C2=O)cc1CN1C(=O)c2ccccc2C1=O | 2.18% | –
COc1ccc(N2C(=O)/C(=C/c3ccc(C)o3)C(=O)NC2=S)c(OC)c1 | -2.21% | –
O=C1N[C@H](Cc2ccccc2)C(=O)N2[C@@H]3[C@H](C[C@@H]12)c1ccccc1N3OOSc1ccccc1 | -26.1% | –
NCCc1c[nH]c2ccc(O)cc12 | – | 10.5 µM (active)
C[CH2][Hg][S]c1ccccc1C(=O)O | 16.9% [at 50 µM] | –
O=C1NC(=S)NC(=O)C1=Cc1ccc2c(c1)CCN2CCCCl | 8.61% | –
O=C1NC(=O)N(c2ccccc2)C(=O)/C1=C\c1ccc([N+](=O)[O-])s1 | 18.4% | –
CN1CCN(/N=C/c2c[nH]c3ccccc23)CC1 | – | 6.59 µM (active)
CNC(=O)Oc1ccc2ncccc2c1 | – | 24.1 µM (active)
CN(C)c1ccc(NC(=O)CN2C3CCCC2CC(NC(=O)c2ccccc2)C3)cc1 (stereo not given) | – | 3.12 µM (active)
Cc1ccc(/C=C2\C(=O)NC(=S)N(c3cccc(F)c3)C2=O)o1 | 3.87% | –
O=C1NC(=O)C(=Cc2ccc(OCCOc3ccc([N+](=O)[O-])cc3)cc2)C(=O)N1 | -3.74% | –
CN1CCc2cc(O)cc3c2[C@H]1Cc1ccc(O)c(O)c1-3 | -56.5% | –
CCc1c(C)nc(N)nc1N1N=C1SC(C(C)=O)C(C)=O | 9.54% | –
COc1ccc(/C=C2/C(=O)NC(=O)N(Cc3ccco3)C2=O)cc1 | 9.99% | –
